aSyn 5UTR act: Activators via SNCA 5'UTR binding, MLPCN. alpha-synuclein 5'UTR reporter, activators screen. 7.1% of 300,000 active. activity score, % (tested at 7.5 µM), hits read low; in the data active = activity score below about -60%
Hits are given with their value. These entries were drawn from the full list.

`O=C(CSCc1ccccc1Cl)Nc1ccc2c(c1)OCCO2` gave aSyn 5UTR act -151.7.
Cn1c(-c2cc3ccc(OC(=O)C(C)(C)C)cc3oc2=O)nc2ccccc21 was read as aSyn 5UTR act -117.3.
`CC(C)c1ccc(C(=O)CSc2ncn[nH]2)cc1` gave aSyn 5UTR act -137.
O=C(Nc1ncc(Cc2ccc(SC(F)F)cc2)s1)c1ccccc1 was read as aSyn 5UTR act inactive.
Cc1ccc(Cn2ccnc2C(=O)Nc2ccccc2)cc1 was read as aSyn 5UTR act -156.
`c1ccc(-n2nnc3c(N4CCOCC4)ncnc32)cc1` gave aSyn 5UTR act inactive.
`N=c1oc2ccccc2cc1-c1nc(-c2ccc(Cl)cc2)cs1` gave aSyn 5UTR act -82.3.
Screening O=c1[nH]c(N/N=C\c2ccc3c(c2)OCO3)nc2ccccc12 returned aSyn 5UTR act -161.
`Cc1cc(Cl)cc2sc(NC(=O)c3ccco3)nc12` gave aSyn 5UTR act -122.7.
O=C(CNCc1ccccc1Cl)Nc1ccc2c(c1)OCCO2 was read as aSyn 5UTR act -116.6.
`CC(C)(C)C1CCc2c(C(=O)N/N=C/c3cccs3)csc2C1` (stereo not drawn) gave aSyn 5UTR act -97.2.
Screening CCCc1ccc(-c2cc(C(=O)NC3=NCCS3)c3ccccc3n2)cc1 returned aSyn 5UTR act -190.7.
Cn1cc(Cl)c(C(=O)OCC(=O)Nc2nc(-c3ccc(Br)cc3)cs2)n1 was read as aSyn 5UTR act -110.
Cc1cccc(N=C2NN=C(c3ccc4c(c3)OCCO4)CS2)c1 was read as aSyn 5UTR act -139.8.
COc1ccc(CNC(=O)C(C)Sc2nc3ccccc3c(=O)n2CCCN2CCOCC2)cc1 (stereo not drawn) was read as aSyn 5UTR act inactive.
`Nc1ccccc1C#Cc1ccccc1` gave aSyn 5UTR act -162.
`COc1cc(OC)cc(-c2nc3ccccc3s2)c1` gave aSyn 5UTR act -286.
`Cc1ccc2c(Cl)c(C(=O)NCC3CCCO3)sc2c1` (stereo not drawn) gave aSyn 5UTR act -137.3.
Screening Cc1ccc(-c2nnc(-c3ccc4c(c3)OCO4)o2)cc1 returned aSyn 5UTR act -116.
For Cc1c(Cl)ccc2sc(NC(=O)c3ccco3)nc12 the results were aSyn 5UTR act -199.
For CCOc1ccc(NC(=O)Nc2nnc(CC)s2)cc1 the results were aSyn 5UTR act -105.
`CCN(CC)S(=O)(=O)c1ccc(N2CCOCC2)c(NC(=O)c2cc([N+](=O)[O-])ccc2Cl)c1` gave aSyn 5UTR act -164.
For COCCNC(=O)c1ccc2c3n(nc2c1)-c1ccccc1CO3 the results were aSyn 5UTR act -108.0.
`Cc1nc(SCC(=O)Nc2ccc3c(c2)OCO3)c(C#N)c2c1CCCC2` gave aSyn 5UTR act -140.
`C=CCn1cccc(C(=O)Nc2ccc(N(C)C)cc2)c1=O` gave aSyn 5UTR act -104.
`Clc1ccc(-c2nnc(-c3ccccc3)c(N3CCSCC3)n2)cc1` gave aSyn 5UTR act -62.
Screening Nc1ccccc1N=Nc1ccccc1N returned aSyn 5UTR act -222.
For COC(=O)N/N=C\c1ccc(-c2cc(Cl)c(Cl)cc2Cl)o1 the results were aSyn 5UTR act inactive.
`Cc1cc(C)cc(C(=O)N2CC(=O)Nc3ccccc32)c1` gave aSyn 5UTR act inactive.
For O=C(Cc1ccc(O)cc1)NC1CCCCCC1 the results were aSyn 5UTR act -119.
CCCCn1cnc2c([nH]c3cc(OC)ccc32)c1=O was read as aSyn 5UTR act -129.
For O=C(Nc1cccnc1)c1ccc(N2CCCC2)c([N+](=O)[O-])c1 the results were aSyn 5UTR act -87.
`CCOC(=O)C1CCCN(C(=O)CSCc2ccccc2)C1` (stereo not drawn) gave aSyn 5UTR act -111.9.
O=C(CSc1nnc2ccccn12)N1CCc2ccccc21 was read as aSyn 5UTR act -97.7.
C/C(=N/Nc1ccnc2cc(Cl)ccc12)c1ccc(O)cc1 was read as aSyn 5UTR act -118.
Screening C(=N\N1CCN(Cc2ccccc2)CC1)/c1ccccc1 returned aSyn 5UTR act -64.
For C/C(=N\N1C(=O)c2ccccc2NC1c1ccco1)c1ccccc1O (stereo not drawn) the results were aSyn 5UTR act inactive.
Screening Cc1cccnc1NC(=S)Nc1ncccc1C returned aSyn 5UTR act -119.
Screening Cc1cc(OCC(=O)N2CCCC2)ccc1Cl returned aSyn 5UTR act -91.
Cc1ccc(CC(=O)c2ccc(Cl)cc2)cc1 was read as aSyn 5UTR act -83.
Screening COc1ccc(/C=C/C(=O)N2CCCc3ccccc32)cc1 returned aSyn 5UTR act -93.
`Cc1ccc(C(=O)CC(=O)c2ccccc2)cc1` gave aSyn 5UTR act -238.
`COC(=O)Cc1ccc(NC(=S)Nc2ccccn2)cc1` gave aSyn 5UTR act -62.7.
`COc1ccc(C)c2sc(=NC(=O)c3ccccc3)n(C)c12` gave aSyn 5UTR act -266.
Screening CCOC(=O)N1CCN(C(=O)c2ccc3c(c2)sc2nc(-c4ccccc4)cn23)CC1 returned aSyn 5UTR act -109.
`COc1ccc(OC)c(-c2cc(C3CCN(c4cc(Cl)nc(N)n4)CC3)[nH]n2)c1` gave aSyn 5UTR act inactive.

Compound activity: PubChem BioAssay, Broad Institute
